Source: PMC7862700, “An all-to-all approach to the identification of sequence-specific readers for epigenetic DNA modifications on cytosine”

How the values were obtained:
Assay in all cases: DAPPL (digital affinity profiling via proximity ligation, sequencing); 10 mM Tris-HCl pH 7.5, 50 mM NaCl, 1 mM DTT, 4% glycerol, room temperature, 30 min; GST-TFs on glutathione beads, 16-mer random dsDNA library, 0.1% formaldehyde crosslink after washing; high values mean tight binding
FEV = target: T1, FEV (Homo sapiens, UniProt Q99581 1-238); settings: protein: recombinant; tags: N-terminal GST; dsDNA, one strand shown
T1 sequence: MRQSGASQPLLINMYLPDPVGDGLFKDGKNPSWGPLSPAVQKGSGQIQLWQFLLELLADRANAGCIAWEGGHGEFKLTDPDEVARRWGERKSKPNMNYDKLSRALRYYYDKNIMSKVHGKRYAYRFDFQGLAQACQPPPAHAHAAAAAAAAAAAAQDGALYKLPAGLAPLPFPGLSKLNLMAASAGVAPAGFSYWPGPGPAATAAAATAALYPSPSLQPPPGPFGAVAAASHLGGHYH
Procedure, shortened: (§1)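 Binding signal is defined as a hexamer's read frequency for one factor over its frequency for the tag-only sample. To obtain reads, GST-fused human transcription factors were expressed in yeast, captured on glutathione beads, barcoded with DNA and pooled with that sample. Pools met 200 nmole of a 16-mer random double-stranded DNA library in Tris/NaCl/DTT/glycerol buffer for 30 min at room temperature before washing, 0.1% formaldehyde crosslinking, proximity ligation (BsaI/T4 ligase, 1 h, 37 °C), PCR and Illumina NextSeq500 sequencing.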

ETV5 = ETV5 (Homo sapiens, UniProt P41161 1-510); settings: protein: recombinant; tags: N-terminal GST; dsDNA, one strand shown
Sequence of ETV5 (P41161 whole entry): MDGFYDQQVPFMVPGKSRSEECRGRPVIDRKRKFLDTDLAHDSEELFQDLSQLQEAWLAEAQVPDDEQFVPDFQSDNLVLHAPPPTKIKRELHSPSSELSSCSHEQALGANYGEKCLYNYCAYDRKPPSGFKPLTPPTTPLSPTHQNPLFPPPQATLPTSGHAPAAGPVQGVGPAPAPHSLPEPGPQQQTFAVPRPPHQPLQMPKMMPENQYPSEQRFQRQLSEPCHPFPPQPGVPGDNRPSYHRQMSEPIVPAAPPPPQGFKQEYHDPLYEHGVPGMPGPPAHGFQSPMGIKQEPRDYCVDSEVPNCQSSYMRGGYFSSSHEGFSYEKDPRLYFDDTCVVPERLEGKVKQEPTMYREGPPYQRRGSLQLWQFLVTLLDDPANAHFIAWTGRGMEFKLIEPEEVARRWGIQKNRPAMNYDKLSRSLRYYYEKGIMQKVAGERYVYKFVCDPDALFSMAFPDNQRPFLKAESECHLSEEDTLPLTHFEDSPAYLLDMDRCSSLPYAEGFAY
Procedure, shortened: as §1

HSF1 = HSF1 (Homo sapiens, UniProt Q00613 1-529); settings: protein: recombinant; tags: N-terminal GST; chain copies: 3; dsDNA, one strand shown
Sequence of HSF1 (Q00613 whole entry): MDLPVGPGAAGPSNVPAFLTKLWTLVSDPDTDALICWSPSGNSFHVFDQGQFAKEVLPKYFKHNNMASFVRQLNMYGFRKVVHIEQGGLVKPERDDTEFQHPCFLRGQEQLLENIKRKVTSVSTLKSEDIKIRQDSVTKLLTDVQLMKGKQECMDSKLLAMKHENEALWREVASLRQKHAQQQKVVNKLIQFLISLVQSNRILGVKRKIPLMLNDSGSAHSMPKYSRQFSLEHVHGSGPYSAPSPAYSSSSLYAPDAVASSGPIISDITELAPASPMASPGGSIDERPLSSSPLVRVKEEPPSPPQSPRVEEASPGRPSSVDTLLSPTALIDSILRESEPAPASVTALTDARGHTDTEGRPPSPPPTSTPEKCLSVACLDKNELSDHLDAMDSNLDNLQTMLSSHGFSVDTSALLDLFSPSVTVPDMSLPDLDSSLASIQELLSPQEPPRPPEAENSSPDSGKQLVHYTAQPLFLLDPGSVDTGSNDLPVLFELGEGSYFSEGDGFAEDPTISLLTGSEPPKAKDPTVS
Procedure, shortened: as §1

SPIC = target: T2, SPIC (Homo sapiens, UniProt Q8N5J4 1-248); settings: protein: recombinant; tags: N-terminal GST; dsDNA, one strand shown
T2 sequence: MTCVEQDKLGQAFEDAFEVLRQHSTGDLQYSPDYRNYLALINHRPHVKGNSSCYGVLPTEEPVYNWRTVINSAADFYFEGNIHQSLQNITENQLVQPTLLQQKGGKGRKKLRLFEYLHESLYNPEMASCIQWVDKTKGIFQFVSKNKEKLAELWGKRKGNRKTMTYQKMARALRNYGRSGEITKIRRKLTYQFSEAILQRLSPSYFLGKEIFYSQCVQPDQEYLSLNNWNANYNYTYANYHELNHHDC
Procedure, shortened: as §1

ELF4 = ELF4 (Homo sapiens, UniProt Q99607 1-663); settings: protein: recombinant; tags: N-terminal GST; dsDNA, one strand shown
Sequence of ELF4 (Q99607 whole entry): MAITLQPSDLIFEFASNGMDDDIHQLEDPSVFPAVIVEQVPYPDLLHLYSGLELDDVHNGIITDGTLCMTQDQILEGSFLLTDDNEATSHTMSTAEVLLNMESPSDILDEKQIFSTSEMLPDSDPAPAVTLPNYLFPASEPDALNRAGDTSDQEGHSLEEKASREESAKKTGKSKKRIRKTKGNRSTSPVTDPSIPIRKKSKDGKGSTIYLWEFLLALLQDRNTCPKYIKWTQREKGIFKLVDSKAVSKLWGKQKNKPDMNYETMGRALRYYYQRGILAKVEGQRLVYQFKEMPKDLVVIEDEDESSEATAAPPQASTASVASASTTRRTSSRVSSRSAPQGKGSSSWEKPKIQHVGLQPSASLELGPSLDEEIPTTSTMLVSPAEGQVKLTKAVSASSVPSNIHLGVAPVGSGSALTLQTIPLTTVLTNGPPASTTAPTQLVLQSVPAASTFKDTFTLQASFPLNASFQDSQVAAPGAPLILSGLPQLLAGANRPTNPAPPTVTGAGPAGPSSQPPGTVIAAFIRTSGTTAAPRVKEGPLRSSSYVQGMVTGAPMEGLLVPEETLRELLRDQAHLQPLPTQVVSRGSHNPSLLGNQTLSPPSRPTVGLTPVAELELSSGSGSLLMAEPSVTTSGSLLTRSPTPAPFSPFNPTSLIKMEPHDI
Procedure, shortened: as §1

ELK4 = target: T3, ELK4 (Homo sapiens, UniProt P28324-2 1-405); settings: protein: recombinant; tags: N-terminal GST; dsDNA, one strand shown
T3 sequence: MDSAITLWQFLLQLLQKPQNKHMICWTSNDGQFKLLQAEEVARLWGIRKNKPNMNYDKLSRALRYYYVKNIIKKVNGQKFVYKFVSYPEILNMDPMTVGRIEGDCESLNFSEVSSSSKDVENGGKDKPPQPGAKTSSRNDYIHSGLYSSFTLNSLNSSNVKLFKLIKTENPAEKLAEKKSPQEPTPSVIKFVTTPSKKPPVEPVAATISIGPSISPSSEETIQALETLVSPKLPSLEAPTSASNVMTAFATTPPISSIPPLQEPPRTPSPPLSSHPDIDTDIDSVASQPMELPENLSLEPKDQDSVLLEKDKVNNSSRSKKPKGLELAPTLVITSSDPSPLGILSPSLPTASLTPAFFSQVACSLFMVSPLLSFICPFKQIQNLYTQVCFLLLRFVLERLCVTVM
Procedure, shortened: as §1

ETV2 = target: T4, ETV2 (Homo sapiens, UniProt O00321 1-342); settings: protein: recombinant; tags: N-terminal GST; dsDNA, one strand shown
T4 sequence: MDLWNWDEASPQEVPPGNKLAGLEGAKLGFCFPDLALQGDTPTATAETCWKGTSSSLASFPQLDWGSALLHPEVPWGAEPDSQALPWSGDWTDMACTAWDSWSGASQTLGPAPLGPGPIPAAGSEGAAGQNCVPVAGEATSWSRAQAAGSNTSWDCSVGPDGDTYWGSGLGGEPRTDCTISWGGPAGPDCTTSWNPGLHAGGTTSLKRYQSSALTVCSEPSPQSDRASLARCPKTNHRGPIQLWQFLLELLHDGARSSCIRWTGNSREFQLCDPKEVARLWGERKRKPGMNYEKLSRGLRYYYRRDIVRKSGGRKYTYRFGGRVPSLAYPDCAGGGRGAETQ
Procedure, shortened: as §1

ELF3 = target: T5, ELF3 (Homo sapiens, UniProt P78545 1-371); settings: protein: recombinant; tags: N-terminal GST; dsDNA, one strand shown
T5 sequence: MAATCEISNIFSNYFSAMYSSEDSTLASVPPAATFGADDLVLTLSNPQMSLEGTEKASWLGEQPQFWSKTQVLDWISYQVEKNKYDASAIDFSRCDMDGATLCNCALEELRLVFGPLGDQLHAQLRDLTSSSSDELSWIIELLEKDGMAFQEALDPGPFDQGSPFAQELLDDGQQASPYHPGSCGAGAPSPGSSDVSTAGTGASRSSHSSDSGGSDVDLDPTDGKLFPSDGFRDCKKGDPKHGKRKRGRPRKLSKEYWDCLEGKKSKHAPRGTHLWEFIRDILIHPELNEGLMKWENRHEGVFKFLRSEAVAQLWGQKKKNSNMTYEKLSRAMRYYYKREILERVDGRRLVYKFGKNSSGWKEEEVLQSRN
Procedure, shortened: as §1

CRX = CRX (Homo sapiens, UniProt O43186 1-299); settings: protein: recombinant; tags: N-terminal GST; dsDNA, one strand shown
Sequence of CRX (O43186 whole entry): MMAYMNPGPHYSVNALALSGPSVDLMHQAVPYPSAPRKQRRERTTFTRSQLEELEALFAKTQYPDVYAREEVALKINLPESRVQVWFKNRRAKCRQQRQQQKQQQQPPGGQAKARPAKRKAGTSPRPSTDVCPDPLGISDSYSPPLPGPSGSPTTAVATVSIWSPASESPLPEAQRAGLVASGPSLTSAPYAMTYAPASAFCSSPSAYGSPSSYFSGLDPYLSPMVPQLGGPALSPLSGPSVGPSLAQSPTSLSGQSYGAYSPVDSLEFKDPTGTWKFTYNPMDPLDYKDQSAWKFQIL
Procedure, shortened: as §1

ETV1 = ETV1 (Homo sapiens, UniProt P50549 1-477); settings: protein: recombinant; tags: N-terminal GST; dsDNA, one strand shown
Sequence of ETV1 (P50549 whole entry): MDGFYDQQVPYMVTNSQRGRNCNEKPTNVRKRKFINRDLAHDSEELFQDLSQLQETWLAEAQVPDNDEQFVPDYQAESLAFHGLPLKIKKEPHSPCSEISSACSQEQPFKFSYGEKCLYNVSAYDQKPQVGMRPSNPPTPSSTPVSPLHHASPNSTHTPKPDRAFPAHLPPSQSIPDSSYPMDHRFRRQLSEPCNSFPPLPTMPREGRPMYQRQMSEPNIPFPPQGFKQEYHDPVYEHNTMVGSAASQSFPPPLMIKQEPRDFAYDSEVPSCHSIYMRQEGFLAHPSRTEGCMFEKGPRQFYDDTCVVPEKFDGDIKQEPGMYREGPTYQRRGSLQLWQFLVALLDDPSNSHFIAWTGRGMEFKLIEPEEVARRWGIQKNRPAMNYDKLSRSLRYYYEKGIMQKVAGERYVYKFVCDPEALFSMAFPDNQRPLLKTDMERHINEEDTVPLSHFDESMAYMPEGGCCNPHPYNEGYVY
Procedure, shortened: as §1

AAATGT was tested, and the binding signal (FEV) was 1.27 fold enrichment (6-mer frequency, TF over GST control), the binding signal (ETV5) was 1.28 fold enrichment (6-mer frequency, TF over GST control) and the binding signal (HSF1) was 1.19 fold enrichment (6-mer frequency, TF over GST control). For the same sequence, the binding signal (SPIC) was 1.25 fold enrichment (6-mer frequency, TF over GST control), the binding signal (ELF4) was 1.27 fold enrichment (6-mer frequency, TF over GST control) and the binding signal (ELK4) was 1.4 fold enrichment (6-mer frequency, TF over GST control). The binding signal (ETV2) was 1.36 fold enrichment (6-mer frequency, TF over GST control), the binding signal (ELF3) was 1.54 fold enrichment (6-mer frequency, TF over GST control) and the binding signal (CRX) was 1.04 fold enrichment (6-mer frequency, TF over GST control). For the same sequence, the binding signal (ETV1) was 1.39 fold enrichment (6-mer frequency, TF over GST control).
